Assay outcomes: PubChem, National Center for Advancing Translational Sciences (NCATS)
Sampled rows, rich in hits. Any-hit rate of the full collection: about 4.7%.
TGFb inhibitor = TGF-b pathway inhibition | actives 1.2% (n = 410,000) | HepG2 CAGA-GFP TGF-b/SMAD3 reporter, GFP fluorescence, 18 h; TGF-beta stimulated, 500 pg/mL final | Potency, µM (series often up to 46.1 µM), inactives show top-dose activity, negative = inhibition, hits mostly inhibitors | AID 588855; further: potency means the concentration at half of the fitted maximal effect; on the % scale 0 is the no-effect control and ±100 the full control effect; nearly all actives have a fitted effect of over 65% in size
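Smad-responsive CAGA-GFP expression was quantified in HEPG2 cells exposed to compounds and 500 pg/mL final TGF-beta for 18 h at 37 degrees C; unstimulated wells defined full inhibition.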
D3 ag = agonists of human D3 dopamine receptor | P35462 | D3R DiscoveRx beta-arrestin cells, luminescence, 90 min | max activation, % | actives 0.58% (n = 410,000) | AID 652048; in the data active means max activation above about 30%; further: 0% is about no effect
Target sequence (P35462 whole entry, looked up): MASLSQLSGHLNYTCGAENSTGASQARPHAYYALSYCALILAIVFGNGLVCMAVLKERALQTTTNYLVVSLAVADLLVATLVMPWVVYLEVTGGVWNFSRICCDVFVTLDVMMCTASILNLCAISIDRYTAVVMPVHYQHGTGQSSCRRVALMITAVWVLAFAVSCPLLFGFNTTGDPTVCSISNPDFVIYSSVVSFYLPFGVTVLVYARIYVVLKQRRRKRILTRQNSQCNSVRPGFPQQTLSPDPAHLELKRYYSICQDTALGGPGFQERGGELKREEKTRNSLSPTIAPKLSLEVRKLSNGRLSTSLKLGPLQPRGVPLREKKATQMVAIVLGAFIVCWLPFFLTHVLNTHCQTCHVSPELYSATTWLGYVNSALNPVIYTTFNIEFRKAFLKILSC
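Agonist mode: compounds and dopamine controls were applied to plated cells for 90 min at 37 degrees C after an overnight attachment at 1500 cells/well. Luminescent read-out followed 30 - 60 minutes at room temperature with DiscoveRx detection reagent.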
DRD3 antagonist = antagonists of human D3 dopamine receptor. P35462. D3R cells, DiscoveRx beta-arrestin luminescence, antagonist mode; stronger effect = lower value. max response, negative = inhibition, %. actives 2.5% (n = 360,000); in the data active means max response below about -50%; inconclusive means no clear call, values can overlap the other calls; further: on the % scale 0 is the no-effect control and ±100 the full control effect
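Cells plated overnight at 1500 cells/well, then exposed to library compounds with dopamine controls for 90 minutes at 37 degrees C. DiscoveRx reagent added for 30–60 minutes at room temperature; luminescence read, quantitative HTS format.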
ATXN2 expr inh = inhibitors of ATXN2 expression; Potency, µM (highest dose often 57 µM), without a hit: top-dose activity change, negative = inhibition, most hits filed as inhibitors; HEK-293 ATXN2-luciferase reporter, luminescence, 24 h; actives 0.72% (n = 360,000); further: potency means the concentration at half of the fitted maximal effect; on the % scale 0 is the no-effect control and ±100 the full control effect; nearly all actives have a fitted effect of over 55% in size
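ATXN2-luciferase reporter cells (luciferase flanked by upstream and downstream ATXN2 gene portions) were treated 24 h at 37 °C with compounds at up to 57 uM. SteadyGlo luminescence gave expression; GF-AFC fluorescence gave viability.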
ATXN viability = reduces viability in counter-screen for ATXN expression inhibitors; Potency, µM (top dose mostly 56.7 µM), most hits filed as cytotoxic; AID 651635; actives 0.49% (n = 400,000); S2 cells (HEK-293 line with an ATXN2-luciferase reporter) viability, CellTiter-Fluor protease fluorescence, 24 h; further: potency means the concentration at half of the fitted maximal effect; nearly all actives have a fitted effect of over 40% in size
HepG2 viability = HepG2 cytotoxicity, counter-screen for TGF-b inhibitors; HepG2 CAGA-GFP viability, ATP luminescence, 18 h; Potency, µM (titrated, usually from 46.1 µM), for inactives: top-dose activity change, negative = cytotoxicity, usual class: cytotoxic; actives 0.76% (n = 410,000); further: potency means the concentration at half of the fitted maximal effect
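HepG2 CAGA-GFP cells (1000/well, DMEM with 1% FBS) received compound, then TGF-beta at 500 pg/mL final, and were incubated 18 hours at 37 degrees C. Viability was read by CellTiter-Glo luminescence. Media-only wells were set as complete cell-killing and DMSO as no toxicity.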
* marks the source's active call; other numbers are inactive results; i = inactive; ? = inconclusive; . = no result shown. Unless noted, the call rests on the fitted dose curve; in most records, active means well fitted curve in the direction sought with a large enough effect; inconclusive means small, poorly fitted or top-dose-only effect, or another doubt; inactive means no such curve, though single readings can be large; an effect the other way counts as inactive or inconclusive.

SMILES	TGFb inhibitor	D3 ag	DRD3 antagonist	ATXN2 expr inh	ATXN viability	HepG2 viability
CCc1ccc2c(c1)C1(C(=O)N2)N2CCCC2C(C(=O)c2ccc3ccccc3c2)C12C(=O)Nc1ccccc12 (centres undefined)	16µM*	3	-2	?	?	10µM*
CN1CCCN(c2ncnc3scc(-c4ccc(F)cc4)c23)CC1	1%	-5	2	.	i	3%
CCC(C)(C)C1CCc2[nH]nc(C(=O)NC3CCCCC3)c2C1 (centres undefined)	-8%	-44	-62*	12%	i	13%
Nc1ccc(C#Cc2ccc3sc4ccccc4c(=O)c3c2)cc1	-18%	44*	51	10%	i	-35%
COc1ccc(-c2nc(-c3ccc(O)cc3O)cs2)cc1OC	2%	39*	47	79%	i	-6%
Cc1ccc(-c2nn(-c3ccccc3)c3[nH]c(=O)c(CNCc4ccccc4)cc23)cc1	?	-8	-65*	?	.	-55%
CC[C@H](NC(=O)[C@H](C)NC)C(=O)N1C[C@@H](O)C[C@H]1Cc1c(-c2[nH]c3cc(F)ccc3c2C[C@H]2C[C@H](O)CN2C(=O)[C@H](CC)NC(=O)[C@H](C)NC)[nH]c2cc(F)ccc12	.	.	.	-6%	.	.
COc1ccccc1N1CCN(C(c2ccccn2)c2nnnn2C2CCCCC2)CC1 (centres undefined)	-1%	1	-66*	0%	i	-11%
CC(C)COc1ccc(C(=O)N(Cc2ccco2)C2CCS(=O)(=O)C2)cc1 (centres undefined)	4%	3	10	-10%	i	-19%
O=C(Cn1ncc(Cl)c(Cl)c1=O)N1CCOCC1	0%	2	-4	?	.	0%
Cc1ccccc1C(=O)N1CCc2c(cnc(C)c2CNC(=O)c2ccc3c(c2)OCO3)C1	.	.	.	.	i	.
COC(=O)c1ccc2c(c1)C(C)(C)C(/C=C/c1ccccc1O)=[N+]2C	?	-44	?	3.5µM*	7.9µM*	6.3µM*
C#CCN(C[C@H]1[C@H](OC(=O)NCC2CCCCC2)[C@H](OC(=O)NCC2CCCCC2)C[C@@H](C(=O)OC)[C@H]1C(=O)OC)S(=O)(=O)c1ccc(C)cc1	-1%	-7	-17	-9%	?	-29%
Cc1cc(-c2ccc(S(=O)(=O)Nc3ccc(Cl)cc3C)cc2)on1	13µM*	2	.	.	.	-31%
CC(C)Nc1nc(NCCOc2ccccc2Cl)c2sc(-c3ccccc3)cc2n1	?	-10	?	?	?	14µM*
COc1ccc(-c2cc(=O)c3c(O)cc(O)cc3o2)cc1	10µM*	-1	18	116%	i	-57%
CCc1nc2c(OCc3ccc(OC)cc3)cccn2c1N(C)C(=O)c1ccc(OC)cc1	?	-6	-18	-11%	i	-59%
C#C[C@@]1(OC(C)=O)CC[C@@H]2[C@@H]3CCC4=C[C@@H](OC(C)=O)CC[C@H]4[C@H]3CC[C@]21C	.	.	.	.	i	.
CC(C)C[C@H]1CN([C@@H](Cc2ccccc2)CN2CCCC2CN2C(=S)NC[C@@H]2Cc2ccccc2)C(=S)N1CC1CCCCC1 (some centres undefined)	.	-8	-6	0%	?	.
CSc1ccc(CCNC(=O)CCc2nnc3ccc(N4CCOCC4)nn23)cc1	-2%	1	-24	1%	i	-16%
O=C(C[n+]1ccccc1)c1cccc([N+](=O)[O-])c1	3%	.	.	.	.	10%
COc1cc(-c2noc(-c3ccc(NC4CCCCC4)c([N+](=O)[O-])c3)n2)cc(OC)c1OC	?	3	.	-4%	i	6%
Cc1cc([N+](=O)[O-])ccc1NCc1ccccc1	-31%	-3	-6	5%	i	-15%
CC(C)n1cc(CN2CCC(n3nccc3NC(=O)CCCc3ccccc3)CC2)cn1	13%	-39	-69*	5%	i	11%
Cc1cccc2cc(CN(Cc3nnnn3C3CCCCC3)C3CCCC3)c3nnnn3c12	-8%	-9	-65*	-14%	i	-15%
c1ccc2c(CCNc3ccc(Nc4ccncc4)cc3)c[nH]c2c1	.	.	.	15µM*	.	.
